The list is not random: actives were taken first. Their share in the collection is about 5.1%.
KDM4E inh: inhibitors of human JMJD2E histone demethylase; JMJD2E catalytic domain, FDH-coupled NADH fluorescence (FDH is formaldehyde dehydrogenase); Potency, µM (top dose mostly 57.1 µM), for the others: at the top dose activity change, negative = inhibition, usual class: inhibitors; hit rate 1.6% among 230,000; AID 2147; active means well fitted inhibition curve with a large enough effect, not every such curve was filed as active; inconclusive means small, poorly fitted or top-dose-only effect, or another doubt; inactive means no such curve, though single readings can be large or run the other way;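 further: potency means the concentration at half of the fitted maximal effect; 0% = wells with enzyme and -100% = buffer wells without enzyme; nearly all actives have a fitted effect of over 50% in size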
Target sequence (B2RXH2 1-337 limits assumed): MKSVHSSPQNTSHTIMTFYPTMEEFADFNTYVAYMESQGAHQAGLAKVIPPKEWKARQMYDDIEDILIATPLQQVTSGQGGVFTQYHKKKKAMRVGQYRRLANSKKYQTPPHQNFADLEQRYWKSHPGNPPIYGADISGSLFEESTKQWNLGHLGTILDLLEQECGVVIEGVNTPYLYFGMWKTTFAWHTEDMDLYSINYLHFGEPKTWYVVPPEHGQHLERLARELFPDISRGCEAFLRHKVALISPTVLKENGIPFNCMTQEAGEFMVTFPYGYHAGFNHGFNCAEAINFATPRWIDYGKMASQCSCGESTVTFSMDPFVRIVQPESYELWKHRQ
PNC assembly inh: perinucleolar compartment assembly inhibition; PC3M PTB-GFP, PNC prevalence imaging, 16 h; hits give low values; activity change (PNC), negative = inhibition, % at 10 µM; hit rate 3.1% among 140,000;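 active means readout at or below -70, meaning at least 70% loss of cells showing the perinucleolar compartment, a nuclear body marking cancer cells; inconclusive means readout between -30 and a set limit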;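 further: plate controls were DMSO wells for no effect and camptothecin positive control wells for full effect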
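Compounds are pinned in duplicate onto adhered PC3M cells stably expressing GFP-tagged PTB and incubated 16 h at 37 C. Cells are then fixed, nuclei stained with Hoechst, and PNC-positive cells counted.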
Tau FP inhib: tau fibrillization inhibition (FP) | K18 P301L tau heparin fibrillization, Alexa594 FP, 6 h | Potency, µM (doses to about 57.7 µM), for the others: top-dose activity, negative = inhibition, usual class: inhibitors | hit rate 0.39% among 280,000 | AID 1468; further: potency means the concentration at half of the fitted maximal effect; nearly all actives have a fitted effect of over 55% in size
Target sequence (P10636 561-689 P618L limits assumed): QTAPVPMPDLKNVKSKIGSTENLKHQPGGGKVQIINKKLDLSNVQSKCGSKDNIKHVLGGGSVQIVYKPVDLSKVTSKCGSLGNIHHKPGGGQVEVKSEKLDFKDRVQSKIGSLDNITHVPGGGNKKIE
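Read-out: fluorescence polarization of Alexa 594-labeled tau (0.24 uM), 555 nm excitation, 632 nm emission. Mixtures held 15 uM unlabeled K18 P301L, compound and 20 uM heparin, pH 7 acetate buffer, incubated 6 hr at 37 C.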
Tau fluor cs: counter-screen for tau fibril formation inhibitors. tau K18 P301L Alexa594 fluorescence, heparin fibrillization. Potency, µM (titrated, usually from 57.7 µM), for the others: at the top dose activity change, negative = decrease. hit rate 0.93% among 280,000; further: potency means the concentration at half of the fitted maximal effect; nearly all actives have a fitted effect of over 55% in size
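Human tau K18 P301L (15 uM unlabeled, 0.24 uM Alexa 594-labeled) in 100 mM sodium acetate pH 7 with 20 uM heparin, 6 hr at 37 C. ThT 30 uM added, 1 hr ambient; Alexa 594 FP and total fluorescence read at 555/632 nm.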
Tau fibril ThT: tau fibrillization inhibition (ThT binding); P10636; recombinant tau K18 P301L, heparin-induced fibrillization, ThT fluorescence; Potency, µM (titrated, usually from 57.4 µM), for inactives: at the top dose activity, negative = inhibition, actives largely listed as inhibitors; hit rate 2.1% among 270,000; AID 1460; further: potency means the concentration at half of the fitted maximal effect; nearly all actives have a fitted effect of over 55% in size
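Fibril formation assay: tau K18 P301L at 15 uM with trace Alexa 594 label, heparin inducer 20 uM, pH 7 sodium acetate buffer, 37 C for 6 hr; endpoint ThT signal.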
NPSR antag: antagonists of human neuropeptide S receptor cAMP signaling; CHO-NPSR cells, cAMP TR-FRET, antagonist mode; Potency, µM (highest dose often 38.3 µM), for inactives: top-dose activity change, negative = inhibition, hits mostly inhibitors; hit rate 1% among 220,000; further: potency means the concentration at half of the fitted maximal effect; nearly all actives have a fitted effect of over 50% in size
Numbers without * were called inactive; ? = inconclusive; . = no result shown; [ ] = remark or other dose. Unless noted, the call rests on the fitted dose curve; in most records, active means well fitted curve in the direction sought with a large enough effect; inconclusive means small, poorly fitted or top-dose-only effect, or another doubt; inactive means no such curve, though single readings can be large; an effect the other way counts as inactive or inconclusive. Unless noted, on the % scale 0 is the no-effect control and ±100 the full control effect.

SMILES	KDM4E inh	PNC assembly inh	Tau FP inhib	Tau fluor cs	Tau fibril ThT	NPSR antag
COc1ccc(Nc2cc(C)nc(NCc3ccccc3)n2)cc1	0%	.	4%	35µM*[quencher]	?	?
Cc1ccc(NC(=O)COc2ccc(S(=O)(=O)N3CCOCC3)cc2)cc1	14%	2	-6%	-4%	0%	-7%[46.1 µM]
COc1cccc(-c2nn(C)c3sc(C(=O)Nc4ccc5c(c4)OCCO5)cc23)c1	0%	?	9%	0%	-3%	-26%[46.1 µM]
CCOc1ccc(C(=O)Nc2ccc(NC(=O)c3ccco3)c(Cl)c2)cc1Cl	?	28	?	-13%	?	1%[46.1 µM]
S=c1[nH]nc(-c2cccnc2)n1-c1ccccc1	1%	-88*	-2%	-6%	-16%	3%[46.1 µM]
CCOc1cccc(C2c3c(-c4cc(C)ccc4O)n[nH]c3C(=O)N2Cc2ccco2)c1 (centres undefined)	.	.	-13%	?	-7%	.
O=C(Oc1ccc(/C=N/Nc2ccccc2)cc1)c1ccccc1	?	31	7%	?	?	-9%[46.1 µM]
NS(=O)(=O)c1ccc(NC(=S)NCCc2ccccc2)cc1	-16%	.	-7%	-3%	10%	-4%
CC(C)C(=O)c1ccc(O)c(O)c1	25µM*	.	-4%	-8%	-5%	1%[7.67 µM]
CC(C)(C)C(=O)Cn1c(=O)n(-c2ccc(Cl)cc2)c(=O)c2c3c(sc21)CCCC3	.	.	2%	-6%	-2%	.
CC1CCCN(C2=C(Cl)C(=O)N(c3cccc(Cl)c3)C2=O)C1 (centres undefined)	-17%	38	18µM*	?	14µM*	-44%
Cn1nnnc1SCC(=O)Nc1ccc(Br)cc1Cl	-6%	-100*	0%	0%	0%	2%[46.1 µM]
COc1cc(-c2nc(SCC(=O)Nc3ccc(C)cc3)c(-c3ccc(F)cc3)[nH]2)cc(OC)c1OC	.	.	1%	4.5µM*[quencher]	-17%	.
CCOCCCNC(=O)/C(C#N)=C/c1ccc(-c2ccc(S(=O)(=O)N3CCOCC3)cc2)o1	?	7	11%	?	?	-19%
CCOC(=O)c1cn(Cc2cccc(Cl)c2)nn1	9%	-114*	-3%	5%	7%	-1%
CCN1CCc2nc3sc(C(=O)c4ccc(F)cc4)c(N)c3cc2C1	.	.	2%	-24%	?	.
O=C(Nc1ccc(-c2csc(Nc3ccc(Cl)cc3)n2)cc1)c1cc([N+](=O)[O-])cc(C(F)(F)F)c1	5%	.	?	7.1µM*[quencher]	?	6%
Cc1ccc2c(c1)c(=O)c1c3n2CCN(C(=O)CCl)C3CC1 (centres undefined)	?	24	?	?	14µM*	?
Cc1ccc(NC(=O)CCN2C(=O)CSC2=O)cc1	0%	-17	-4%	-3%	-2%	-12%[46.1 µM]
CCc1nc(-c2cc(S(=O)(=O)N3CCN(c4ccccc4)CC3)ccc2OC)no1	.	.	-5%	-2%	?	.
N#CC1=C2SCN(c3ccccc3)CN2C(=O)CC1c1ccccc1Cl (centres undefined)	?	-1	?	-28%	32µM*	-5%[46.1 µM]
Cc1ccc2[nH]c(=O)c(CN(Cc3ccccc3)Cc3nnnn3C3CCCC3)cc2c1	?	-93*	7%	-25%	?	?
COCCn1c(SC(C)C(=O)Nc2ncc(Cl)cc2Cl)nc2ccccc21 (centres undefined)	-2%	-103*	-16%	-13%	-10%	-9%[46.1 µM]
NCC(O)c1ccc(O)c(O)c1 (centres undefined)	13µM*	.	?	-14%	?	-21%[46.1 µM]
Cc1cc(NC(=O)CSc2ncc(C(=O)Nc3ccc(C)c(C)c3)c(=O)n2C)no1	.	.	-8%	1%	-9%	.
COc1ccc(-n2c(CCc3ccccc3)nnc2SCC(=O)NCc2ccccc2)cc1	3%	-108*	7%	-4%	-4%	?
O=C1C2C3C=CC(C2C(=O)N1C1CCCCC1)C1C(=O)N(C2CCCCC2)C(=O)C31 (centres undefined)	8%	-2	4%	-5%	-4%	-2%[46.1 µM]
CN(C)c1ccc(-c2ccc3ncnc(NCc4ccccc4)c3c2)cc1	?	.	?	10µM*[quencher]	?	.

Source: PubChem
